In PubChem BioAssay AID1851 (National Center for Advancing Translational Sciences (NCATS), 2009):
Values joined by “and” are separate entries in the source; they are usually repeats but may differ in a detail not shown here. Equal values may be shown once. The campaign covered roughly 16,000 compounds. About 2,600 (16%) were called active. Inconclusive results (about 20%) are left out. Calls follow the shape of the dose curve; as a rule, active = well fitted curve in the direction sought with a large enough effect; inconclusive = small, poorly fitted or top-dose-only effect, or effect the other way; inactive = no such curve, though single readings can be large or run the other way. Not all results are given here.

Target: Cytochrome P450 2D6 (Homo sapiens) (UniProt P10635)
Sequence (P10635 whole entry, looked up): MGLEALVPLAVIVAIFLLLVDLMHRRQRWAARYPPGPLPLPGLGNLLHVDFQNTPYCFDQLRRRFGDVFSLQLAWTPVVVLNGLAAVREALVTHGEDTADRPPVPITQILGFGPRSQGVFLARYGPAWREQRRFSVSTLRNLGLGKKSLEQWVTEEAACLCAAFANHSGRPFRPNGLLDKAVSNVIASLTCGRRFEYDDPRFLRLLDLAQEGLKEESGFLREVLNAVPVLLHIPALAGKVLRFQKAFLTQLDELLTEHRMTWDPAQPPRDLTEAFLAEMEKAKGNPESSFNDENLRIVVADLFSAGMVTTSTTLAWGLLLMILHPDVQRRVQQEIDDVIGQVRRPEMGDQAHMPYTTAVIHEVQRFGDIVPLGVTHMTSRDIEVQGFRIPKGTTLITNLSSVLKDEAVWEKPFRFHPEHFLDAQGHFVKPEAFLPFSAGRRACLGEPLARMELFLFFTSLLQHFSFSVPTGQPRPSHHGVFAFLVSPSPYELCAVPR
Assay: Cytochrome panel assay with activity outcomes
Conditions: recombinant CYP, pro-luciferin dealkylation, luminescence, p450-cyp2d6; series mostly up to 57.1 µM
Experimental: The P450 gene superfamily is involved in the metabolism and clearance of xenobiotics. This assay used various human CYP P450 isozymes to measure the dealkylation of various pro-luciferin substrates to luciferin. The luciferin is then measured by luminescence after the addition of a luciferase detection reagent. Pro-luciferin substrate concentration in the assay was equal to its KM for its CYP P450 isozyme. Inhibitors and some substrates limit the production of luciferin, and decrease measured luminescence.
NCGC Assay Protocol Summary:
1, Reagent, 2 uL, Isozyme and Pro-Luciferin
2, Library compounds, 23 nl, 40 uM to 0.24 nM dilution series
3, Controls, 23 nl, Isozyme specific inhibitor
4, Reagent, 2 uL, NADPH regeneration solution
5, Incubation time, 60 min, Isozyme specific temperature
6, Reagent, 4ul, Detection reagent
7, Incubation time, 20 min, Isozyme specific temperature
8, Detection, 1 sec, ViewLux luminescent read
The luciferase-based P450-GloTM Screening Systems were obtained from Promega (Madison, WI) for CYP 1A2 (V9770), CYP 2C9 (V9790), CYP2 C19 (V9880), CYP 2D6 (V9890), and CYP 3A4 Luciferin-PPXE (V9910) and were adapted for 1,536-well microplates and an automated protocol. The control compounds furafylline for 1A2 (F124), sulfaphenazole for CYP 2C9 (S0758), ketoconazole for CYP 2C19 (K1003), quinidine for 2D6 (Q3625), and ketoconazole for 3A4 (K1003) were purchased from Sigma Aldrich (St. Louis, MO). Recombinant P450 enzymes were obtained from baculovirus constructs expressed in insect cells (BD/Gentest).
Medium-binding white solid Kalypsys plates used. Mixtures kept on ice. 1A2: 10 nM 1A2, 100 uM Luc-ME, 100 mM KPO4; 2C9: 10 nM 2C9, 100 uM Luc-H, 25 mM KPO4; 2C19: 5 nM 2C19, 10 uM Luc-H EGE, 50 mM KPO4; 2D6: 5 nM 2D6, 30 uM Luc-ME EGE, 100 mM KPO4; 3A4: 10 nM, 25 uM Luc-PPXE. All amounts are reflected in their final concentration, working concentration is 2x.
NADPH regeneration solution: 1.3 mM NADP+, 3.3 mM glucose-6-phosphate, 3.3 mM MgCl2, 0.4 U/mL glucose-6-phosphate dehydrogenase for all isozymes, 200 mM KPO4 for 3A4. Mixture prepared at RT but kept on ice during automated run.
RT incubation in auxilliary plate hotel for 1A2, 2D6, and 3A4; 37C for 2C9 and 2C19.
Keywords: P450, CYP1A2, CYP2C19, CYP2C9, CYP2D6, CYP3A4, Luciferase, MLSMR, MLSCN, NIH Roadmap, qHTS, NCGC
% is scaled to controls: 0 for no effect and ±100 for the full control effect.

With `CCN1CNC(=S)N(c2cc(C)ccc2C)C1` as the compound, how does the AC50 read?
Its AC50 is “inactive”.

For `CSc1nc(C)cc(Nc2ccc(O)c(CN3CCOCC3)c2)n1`, which activity, negative = inhibition is on record?
The activity, negative = inhibition was -3.84% [at 11.4 µM] (inactive).

For `O=C(Oc1ccc2c(c1)CN(Cc1ccccc1)CO2)c1ccccc1`, which AC50 is on record?
The AC50 was 0.501 µM (active).

Which AC50 does the source give for `COc1ccc(OC)c(Nc2nc(-c3sc(NC(=O)c4ccccc4)nc3C)cs2)c1` here?
The AC50 was “inactive”.

How did the AC50 turn out when `CCCCC(=O)N/N=C(\C)CC(=O)Nc1cc(Cl)ccc1OC` was run?
Its AC50 is “inactive”.

`Cc1ccc(C(OC(=O)c2ccco2)C(=O)NC2CCCCC2)cc1` (stereo not drawn) was tested. Which AC50 did it give?
The AC50 was “inactive”.

`Cc1cc(C2CCCCC2)n(O)c(=O)c1` was tested. Which AC50 did it give?
Its AC50 is “inactive”.

`COc1ccc(-n2c3c(c(=O)[nH]c2=O)C(C(F)(F)F)(C(F)(F)F)N=C(CC(C)C)N3)cc1` was tested. Which AC50 did it give?
Its AC50 is “inactive”.

Which AC50 does the source give for `COc1ccc(-c2cc(C(F)(F)F)nc(N3CCCCC3)n2)cc1OC` here?
Its AC50 is “inactive”.

Which activity, negative = inhibition does the source give for `CCCNC(=O)OC[C@@H]1O[C@H](CCON=C(C)C)C=C[C@@H]1Oc1ccc(OC)cc1` here?
Its activity, negative = inhibition is -7.52% [at 11.4 µM] (inactive).

For `Cc1cc(C(C)(C)C)c(O)c(C)c1CC1=NCCN1`, which AC50 is on record?
The AC50 was 12.6 µM (active) and 3.98 µM (active) and 39.8 nM (active).

Which AC50 does the source give for `CC(=O)Oc1ccc(C(c2ccc(OC(C)=O)cc2)c2ccccn2)cc1` here?
Its AC50 is “inactive”.

Which AC50 does the source give for `CN(C/C=C\c1ccccc1)Cc1cccc2ccccc12` here?
The AC50 was 0.251 µM (active).

With `Cc1ccc(-c2c(C)sc(NC(=O)C3C4CCC(O4)C3C(=O)O)c2C(=O)OC(C)C)cc1` (stereo not drawn) as the compound, how does the AC50 read?
Its AC50 is “inactive”.

With `O=C(c1cnccn1)N1CCC2(CC1)CN(c1ccncc1)C2` as the compound, how does the AC50 read?
Its AC50 is “inactive”.

For `CC1(C)CCC(NC(=O)[C@H](N)CCC(=O)O)CC1`, which AC50 is on record?
Its AC50 is “inactive”.

For `CCNC(=O)C1CC(=O)OC12CCCCC2` (stereo not drawn), which AC50 is on record?
The AC50 was “inactive”.

How did the activity, negative = inhibition turn out when `Nc1ncnc2c([C@@H]3O[C@@H](CO)[C@H](O)[C@@H]3O)nsc12` was run?
Its activity, negative = inhibition is -0.815% [at 11.4 µM] (inactive).

For `C[C@@H]1CC[C@H]2C(=O)N3[C@@H](CC[C@@H](C)[C@@H]3c3ccc(Br)cc3)C(=O)N2[C@@H]1c1ccc(Br)cc1`, which activity, negative = inhibition is on record?
Its activity, negative = inhibition is -14.2% [at 11.4 µM] (inactive).

Which AC50 does the source give for `COc1ccc(CNc2ncnc3ccc(-c4cccnc4)cc23)c(OC)c1` here?
The AC50 was 10 µM (active).

`Nc1cc(=O)nc(SCC(=O)Nc2cccc3ccccc23)n1CCc1ccccc1` was tested. Which AC50 did it give?
The AC50 was “inactive”.

How did the AC50 turn out when `Cn1c(=O)c(-c2ccccc2)nc2cncnc21` was run?
Its AC50 is “inactive”.

`O=C1OC(OC2CCCCC2)(c2ccccc2)c2ccccc21` (stereo not drawn) was tested. Which AC50 did it give?
Its AC50 is “inactive”.

For `CC(=O)c1c(N=CN(C)C)nc(C)nc1-c1ccccc1`, which AC50 is on record?
Its AC50 is “inactive”.

Which AC50 does the source give for `COCCn1c(=O)c(-c2cn(C)c3ccccc23)nc2cnc(OCc3ccccc3)nc21` here?
Its AC50 is “inactive”.

`CCOc1ccccc1Oc1coc2cc(OC)ccc2c1=O` was tested. Which AC50 did it give?
Its AC50 is 0.501 µM (active).

For `CC(C)N(CCNC(=O)C1CCC(=O)N1Cc1ccc(F)cc1)Cc1ccccc1` (stereo not drawn), which AC50 is on record?
The AC50 was 1.26 µM (active).

For `O=C(NNC(=O)C1CC(c2cccnc2)=NO1)Nc1cccc(F)c1` (stereo not drawn), which AC50 is on record?
Its AC50 is “inactive”.

With `C/C(=N\NC(=O)c1ccc(Cl)cc1)c1cccc(NC(=O)C(C)C)c1` as the compound, how does the AC50 read?
Its AC50 is “inactive”.

For `CCOc1cc2[nH]c(=O)n(CCC(=O)NCc3ccc(OC)cc3)c(=O)c2cc1OCC`, which AC50 is on record?
Its AC50 is “inactive”.

For `Cc1ccccc1NC(=O)c1ccc(N/N=C/c2ccccc2O)c([N+](=O)[O-])c1`, which AC50 is on record?
The AC50 was “inactive”.

For `O=C(CN1C(=O)C2C3C=CC(C3)C2C1=O)Nc1ccc(C(=O)O)cc1` (stereo not drawn), which AC50 is on record?
Its AC50 is “inactive”.

With `Cc1noc(C)c1-c1nc(N2CCOCC2)c2ccccc2n1` as the compound, how does the AC50 read?
The AC50 was “inactive”.

With `COc1ccc2c(c1)c(CC(=O)OCC(=O)O)c(C)n2C(=O)c1ccc(Cl)cc1` as the compound, how does the AC50 read?
Its AC50 is “inactive”.

For `CN(C)C(=O)CCc1nc(-c2ccc(C(C)(C)C)cc2)no1`, which AC50 is on record?
Its AC50 is “inactive”.

Which AC50 does the source give for `COc1cccc(-c2cc(NCCc3c[nH]c4ccc(OC)cc34)ncn2)c1` here?
Its AC50 is 15.8 µM (active).

`O=C(c1ccncc1)N1CCC[C@@]2(CCN(c3ncccn3)C2)C1` was tested. Which AC50 did it give?
The AC50 was “inactive”.

Which AC50 does the source give for `CCC(=O)Nc1ccccc1C(=O)OCC(=O)c1ccccc1` here?
Its AC50 is “inactive”.

For `O=C(CSCc1cccc(Cl)c1)N/N=C/c1ccc(OCC(=O)N2CCCCC2)cc1`, which AC50 is on record?
The AC50 was 17.8 µM (active).

Which AC50 does the source give for `CC1(C)NC(=O)N(c2ccc([N+](=O)[O-])c(C(F)(F)F)c2)C1=O` here?
Its AC50 is “inactive”.

For `Oc1c(CN2CCOCC2)cc(-c2ccccc2)cc1CN1CCOCC1`, which AC50 is on record?
The AC50 was 12.6 µM (active).

For `CCCc1ncc(C[n+]2ccccc2C)c(N)n1`, which AC50 is on record?
The AC50 was “inactive”.

With `COc1cc(-c2nnc(SCC3(c4ccccc4)OCCO3)o2)cc(OC)c1OC` as the compound, how does the AC50 read?
Its AC50 is “inactive”.

Which AC50 does the source give for `CCC(CC)C(=O)NCCN1CCN(C(=O)C(CC)CC)CC1` here?
The AC50 was “inactive”.

How did the AC50 turn out when `Cc1ccc(S(=O)(=O)N(CCCN2CCCC2=O)Cc2cc3c(C)ccc(C)c3[nH]c2=O)cc1` was run?
The AC50 was 14.1 µM (active).

With `O=C(O)/C=C\C=C/c1ccc2c(c1)OCO2` as the compound, how does the activity, negative = inhibition read?
The activity, negative = inhibition was -10.2% [at 11.4 µM] (inactive).

How did the AC50 turn out when `O=C(c1cccs1)N1CCN(C(=O)C(c2ccccc2)c2ccccc2)CC1` was run?
The AC50 was 10 µM (active).

With `COc1cccc(C(=O)N2N=C(c3cccc(OC)c3)CC2(O)C(F)(F)F)c1` (stereo not drawn) as the compound, how does the AC50 read?
The AC50 was “inactive”.

For `CCOC(=O)c1ccc(Nc2nc(=O)c3cccnc3s2)cc1`, which AC50 is on record?
The AC50 was “inactive”.

`CCOC(=O)C1CCCN(C(=O)c2sc3nc(-c4ccc(OC)cc4)cn3c2C)C1` (stereo not drawn) was tested. Which AC50 did it give?
The AC50 was “inactive”.

With `N#C/C(=C\c1ccc(O)c(O)c1)C(=O)NCCCc1ccccc1` as the compound, how does the AC50 read?
The AC50 was 31.6 µM (active).

How did the AC50 turn out when `COc1ccc(NC(=O)NCCCN2CCCCC2C)cc1` (stereo not drawn) was run?
The AC50 was 1.58 µM (active).

For `O=c1cnc2cnc(N3CCOCC3)nc2n1C1CC1`, which AC50 is on record?
Its AC50 is “inactive”.

How did the AC50 turn out when `COc1ccc(-n2nc(C(=O)NCC(=O)Nc3ccccn3)c3ccccc3c2=O)cc1` was run?
Its AC50 is “inactive”.

How did the AC50 turn out when `COc1cc(OC)c(C2C(C(=O)Nc3ccc(C)cc3C)=C(C)Nc3ncnn32)cc1OC` (stereo not drawn) was run?
Its AC50 is “inactive”.

With `CC(C)OC(=O)c1cccc(C(=O)Oc2ccc(Br)cc2)n1` as the compound, how does the AC50 read?
Its AC50 is “inactive”.

Which activity, negative = inhibition does the source give for `O=CN[C@@H](Cc1cnc[nH]1)C(=O)O` here?
The activity, negative = inhibition was -4.29% [at 11.4 µM] (inactive).

Which AC50 does the source give for `CN(C)c1ncc2nc(-c3ccc(Cl)cc3)c(=O)n(Cc3ccc(F)cc3)c2n1` here?
Its AC50 is “inactive”.

For `Cc1cccc(-n2c(=O)c3c(n4cnnc24)-c2ccccc2CC32CCCCC2)c1`, which AC50 is on record?
Its AC50 is “inactive”.

Which AC50 does the source give for `C[C@@H]1c2cccc(O)c2C(O)=C2C(=O)[C@@]3(O)C(O)=C(C(N)=O)C(=O)[C@@H](N(C)C)[C@@H]3[C@@H](O)[C@@H]21` here?
Its AC50 is “inactive”.

For `COC(=O)c1sccc1NC(=O)c1cc(-c2ccc(C)cc2C)nc2ccccc12`, which AC50 is on record?
The AC50 was “inactive”.

With `CCCC[C@H]1C(=O)N(c2ccccc2)N(c2ccc(O)cc2)C1=O` as the compound, how does the activity, negative = inhibition read?
Its activity, negative = inhibition is -4.48% [at 25.6 µM] (inactive).

`O=C(OCCCN1CCCCC1)c1ccc(O)cc1` was tested. Which AC50 did it give?
Its AC50 is 5.62 µM (active).

How did the AC50 turn out when `CNc1ccnc(-c2c(C)noc2C)n1` was run?
Its AC50 is “inactive”.

For `Nc1ccc(N2CCN(C(=O)c3ccco3)CC2)cc1`, which AC50 is on record?
Its AC50 is “inactive”.

Which AC50 does the source give for `CCN(CC)C(=O)COc1ccc(S(=O)(=O)N2CCOCC2)cc1` here?
Its AC50 is “inactive”.

Which activity, negative = inhibition does the source give for `CC(=O)C[C@H](O)[C@@H](NC(=O)OC(C)(C)C)C(C)C` here?
The activity, negative = inhibition was -3.21% [at 11.4 µM] (inactive).

`CCn1c(Cc2ccccc2)nnc1SCC(=O)NC(C)(C)C` was tested. Which AC50 did it give?
Its AC50 is “inactive”.
